Consider 40 compounds from PubChem BioAssay.

Molecules are shown by their SMILES. Values without a mark were called inactive. How the calls were made is not given here.

Chain of Pantothenate synthetase (Mycobacterium tuberculosis (strain ATCC 25618 / H37Rv)) (P9WIL5 whole entry, looked up): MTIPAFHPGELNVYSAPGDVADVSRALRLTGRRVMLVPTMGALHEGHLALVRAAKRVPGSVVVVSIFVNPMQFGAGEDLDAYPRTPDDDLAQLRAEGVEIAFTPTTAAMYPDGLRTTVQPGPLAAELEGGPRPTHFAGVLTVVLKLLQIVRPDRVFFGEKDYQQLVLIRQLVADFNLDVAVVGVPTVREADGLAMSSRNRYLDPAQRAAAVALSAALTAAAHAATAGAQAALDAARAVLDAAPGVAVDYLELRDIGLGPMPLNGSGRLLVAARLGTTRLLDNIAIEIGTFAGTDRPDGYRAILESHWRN

The test has as its target Pantothenate synthetase (Mycobacterium tuberculosis (strain ATCC 25618 / H37Rv)) (UniProt P9WIL5). Description: Recombinant Mtb pantothenate synthetase (PanC) inhibitors, coupled enzyme, confirmatory (AID 375).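 Further: 0% = full reaction with vehicle and 100% = no enzyme background.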 As to conditions: coupled enzyme assay; at 10 µM, active compounds read high.
Usually inhibition stands for the drop in the measured response relative to a control, in per cent. For the compound `Cc1ccc(-c2ccc(=O)n(CC(=O)NCCCN3CCCCC3C)n2)cc1` (stereo not given), the inhibition is 0%.

As to `Cc1noc(C)c1CSc1nnc2n(-c3ccccc3)c(=O)c3ccccc3n12`, the inhibition was 0%.

Turning to `CCOc1ccc(C(=O)N2CCN(C(=O)c3ccco3)CC2)cc1OCC`, the inhibition was 1%.

Take `Cc1cc(C)c(OCC(=O)Nc2cccc(O)c2)cc1C`: the inhibition was 0%.

For the compound `Cc1ccc(S(=O)(=O)NCC(=O)N(CC(=O)NCc2ccccc2)CC2CCCO2)cc1` (stereo not given), the inhibition was 2%.

With `Cc1ccc(-c2nnn(CC(=O)N(CC(=O)NCC3CCCO3)c3ccccc3)n2)o1` (stereo not given), the inhibition is 3%.

Regarding `Cc1ccc(C(C(=O)NC2CCCCC2)N(C(=O)c2csnn2)C2CCCC2)o1` (stereo not given), the inhibition was 0%.

Take `O=C(Nc1cccc(C(=O)N2CCOCC2)c1)c1cccnc1`: the inhibition is 0%.

Consider `COC(=O)c1c(O)ccc(Oc2ccccc2)c1C(=O)OC`, for which the inhibition is 0%.

On to `Cc1cc(C(=O)Nc2sc3c(c2C#N)CCCCC3)cs1`, for which the inhibition is 0%.

On to `COc1cc(C2Nc3cccc4cccc(c34)N2)cc(OC)c1O`, for which the inhibition was 0%.

Consider `COc1cc(Nc2cc(C)nc3ncnn23)cc(OC)c1OC`, for which the inhibition was 0%.

Turning to `CCCCCc1c(C)nc(N2CCc3ccccc32)[nH]c1=O`, the inhibition is 0%.

Consider `CCC(CCC(=O)Nc1cccc(C(=O)O)c1)C(=O)O` (stereo not given), for which the inhibition was 2%.

Consider `CN(Cc1ccccc1)C(=O)CNC(=O)Cn1cnc2ccccc2c1=O`, for which the inhibition is 0%.

For the compound `Cn1c(=O)cc(SCC(=O)N2CCOCC2)c2ccc(Cl)cc21`, the inhibition is 0%.

Turning to `COC(=O)C(C)NC(=O)C12CC3CC(CC(C3)C1)C2` (stereo not given), the inhibition is 0%.

For the compound `COC(=O)c1ccc(CSc2nc3c(cnn3-c3ccc(F)cc3)c(=O)[nH]2)o1`, the inhibition was 4%.

`CCOC(=O)c1c(C(F)(F)C(F)(F)C(F)(F)C(F)(F)F)n[nH]c1C`: the inhibition is 8%.

Take `Cn1c(=O)c(NC(=O)c2ccccc2)c2n(c1=S)CCCCC2`: the inhibition was 0%.

Regarding `O=C(NC1CCCCC1)C1CC(O)CN1C(=O)OCc1ccccc1` (stereo not given), the inhibition was 0%.

As to `COCCc1ccc(OCC(O)CNC(C)C)cc1` (stereo not given), the inhibition is 6%.

Turning to `C=CCSc1nc(N)c(C(=O)Nc2ccccc2C)cc1C(N)=O`, the inhibition was 0%.

Take `Cc1c(=O)n(OCc2ccccn2)c2ccccc2[n+]1[O-]`: the inhibition is 0%.

For `Cc1cc(C)n2nc(SCc3cc(=O)n4ccccc4n3)nc2n1`, the inhibition is 0%.

As for `O=S1(=O)CCC(NS(=O)(=O)/C=C/c2ccccc2)C1` (stereo not given), the inhibition was 8%.

With `COc1cc(-c2nc(-c3ccncc3)no2)cc(OC)c1OC`, the inhibition was 2%.

With `Cc1ccc2oc(=O)c3cnn(CC(=O)N4CCCCC4C)c3c2c1` (stereo not given), the inhibition was 0%.

Take `O=C(NCC(=O)N(CCc1ccccc1)C(C(=O)NC1CCCC1)c1cccnc1)c1ccco1` (stereo not given): the inhibition is 3%.

Regarding `CCn1nc(C)c(NC(=O)c2cc(Br)ccc2Cl)c1C`, the inhibition was 15%.

As to `COc1ccc(C2/C(=C(/O)c3ccccc3)C(=O)C(=O)N2c2ncccn2)cc1OC` (stereo not given), the inhibition was 2%.

`Cc1cc(C)n2nc[n+](C)c2n1`: the inhibition was 0%.

As for `CCOc1ccccc1OCCn1nnc2ccccc21`, the inhibition was 4%.

For the compound `COc1cccc2c(=O)c3c(cnn3C)n(C)c12`, the inhibition is 0%.

For `CCCCN(C)Cc1c(C)[nH]c2c(Cl)cccc2c1=O`, the inhibition was 5%.

On to `CCOC(=O)c1nnn(-c2nonc2NC(C)=O)c1C`, for which the inhibition is 8%.

On to `O=C(COC(=O)C12CC3CC(CC(O)(C3)C1)C2)N1CCN(S(=O)(=O)c2ccc(Cl)cc2)CC1`, for which the inhibition was 3%.

In the case of `O=C(O)CCCC(=O)Nc1ccc(Br)cc1C(=O)O`, the inhibition was 0%.

As to `CCOc1cc(C2C(C#N)=C(N)OC(C)=C2C(C)=O)cc(Br)c1O` (stereo not given), the inhibition was 1%.

Consider `O=C(NCCCN1CCOCC1)c1cc(-c2ccc(Cl)cc2)on1`, for which the inhibition is 4%.
